# Paper PMC7862700, “An all-to-all approach to the identification of sequence-specific readers for epigenetic DNA modifications on cytosine”
# Legend:
# Assay in all cases: DAPPL (digital affinity profiling via proximity ligation, sequencing); 10 mM Tris-HCl pH 7.5, 50 mM NaCl, 1 mM DTT, 4% glycerol, room temperature, 30 min; GST-TFs on glutathione beads, 16-mer random dsDNA library, 0.1% formaldehyde crosslink after washing; high values mean tight binding
# FEV = biological target: T1, FEV (Homo sapiens, UniProt Q99581 1-238); settings: protein: recombinant; tags: N-terminal GST; dsDNA, one strand shown
# T1 sequence: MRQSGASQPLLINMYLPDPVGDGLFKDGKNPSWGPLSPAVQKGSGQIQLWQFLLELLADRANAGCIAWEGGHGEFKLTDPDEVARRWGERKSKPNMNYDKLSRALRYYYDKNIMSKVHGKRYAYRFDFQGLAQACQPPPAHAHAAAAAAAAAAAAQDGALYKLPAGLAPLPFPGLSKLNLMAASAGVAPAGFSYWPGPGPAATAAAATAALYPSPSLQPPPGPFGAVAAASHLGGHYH
# Summary of the method: (§1)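 Sequencing on an Illumina NextSeq500 followed washing, crosslinking with 0.1% formaldehyde, proximity ligation (BsaI/T4 ligase, 1 h, 37 °C) and PCR amplification of pools that had been incubated for 30 min at room temperature with 200 nmole of a random double-stranded 16-mer DNA library in Tris/NaCl/DTT/glycerol buffer. Each pool held DNA-barcoded human transcription factors, expressed in yeast as GST fusions and captured on glutathione beads, plus a tag-only sample. Binding signal is a hexamer's read frequency for a factor divided by its frequency in the tag-only sample.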
# ETV5 = ETV5 (Homo sapiens, UniProt P41161 1-510); settings: protein: recombinant; tags: N-terminal GST; dsDNA, one strand shown
# ETV5, sequence (P41161 whole entry): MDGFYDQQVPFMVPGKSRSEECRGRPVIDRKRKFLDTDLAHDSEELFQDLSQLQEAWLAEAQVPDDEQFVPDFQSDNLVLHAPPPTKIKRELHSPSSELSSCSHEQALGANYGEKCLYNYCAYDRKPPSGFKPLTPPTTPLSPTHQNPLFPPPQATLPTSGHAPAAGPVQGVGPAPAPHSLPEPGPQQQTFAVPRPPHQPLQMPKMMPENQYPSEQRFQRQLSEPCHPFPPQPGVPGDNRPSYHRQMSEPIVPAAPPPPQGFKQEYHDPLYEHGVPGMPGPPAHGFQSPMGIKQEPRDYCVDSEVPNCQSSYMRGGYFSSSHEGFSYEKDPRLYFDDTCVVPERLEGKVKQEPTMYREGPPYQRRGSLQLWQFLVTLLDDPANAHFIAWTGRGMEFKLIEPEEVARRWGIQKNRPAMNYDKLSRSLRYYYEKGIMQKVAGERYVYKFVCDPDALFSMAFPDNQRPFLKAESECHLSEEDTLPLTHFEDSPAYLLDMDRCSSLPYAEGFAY
# Summary of the method: as §1
# HSF1 = HSF1 (Homo sapiens, UniProt Q00613 1-529); settings: protein: recombinant; tags: N-terminal GST; chain copies: 3; dsDNA, one strand shown
# HSF1, sequence (Q00613 whole entry): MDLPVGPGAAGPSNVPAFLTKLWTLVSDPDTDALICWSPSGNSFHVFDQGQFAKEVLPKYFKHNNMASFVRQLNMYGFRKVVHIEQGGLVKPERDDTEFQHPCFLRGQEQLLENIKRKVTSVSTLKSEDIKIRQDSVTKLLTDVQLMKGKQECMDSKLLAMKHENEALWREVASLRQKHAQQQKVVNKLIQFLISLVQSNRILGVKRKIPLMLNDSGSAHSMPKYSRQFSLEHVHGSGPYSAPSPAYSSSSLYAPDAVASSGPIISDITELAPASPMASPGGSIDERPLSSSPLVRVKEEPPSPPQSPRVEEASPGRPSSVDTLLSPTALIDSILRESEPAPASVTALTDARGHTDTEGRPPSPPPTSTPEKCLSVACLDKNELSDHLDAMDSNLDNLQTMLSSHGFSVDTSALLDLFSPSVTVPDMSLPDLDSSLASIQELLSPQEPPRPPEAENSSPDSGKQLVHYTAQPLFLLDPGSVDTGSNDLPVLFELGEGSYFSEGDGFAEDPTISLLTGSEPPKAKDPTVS
# Summary of the method: as §1
# SPIC = biological target: T2, SPIC (Homo sapiens, UniProt Q8N5J4 1-248); settings: protein: recombinant; tags: N-terminal GST; dsDNA, one strand shown
# T2 sequence: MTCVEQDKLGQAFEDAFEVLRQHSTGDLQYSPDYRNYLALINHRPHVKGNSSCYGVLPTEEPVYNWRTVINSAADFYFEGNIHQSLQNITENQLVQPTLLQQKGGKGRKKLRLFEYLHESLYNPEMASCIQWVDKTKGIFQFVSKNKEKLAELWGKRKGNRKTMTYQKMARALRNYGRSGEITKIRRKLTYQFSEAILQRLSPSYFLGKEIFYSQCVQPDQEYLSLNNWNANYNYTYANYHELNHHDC
# Summary of the method: as §1
# ELF4 = ELF4 (Homo sapiens, UniProt Q99607 1-663); settings: protein: recombinant; tags: N-terminal GST; dsDNA, one strand shown
# ELF4, sequence (Q99607 whole entry): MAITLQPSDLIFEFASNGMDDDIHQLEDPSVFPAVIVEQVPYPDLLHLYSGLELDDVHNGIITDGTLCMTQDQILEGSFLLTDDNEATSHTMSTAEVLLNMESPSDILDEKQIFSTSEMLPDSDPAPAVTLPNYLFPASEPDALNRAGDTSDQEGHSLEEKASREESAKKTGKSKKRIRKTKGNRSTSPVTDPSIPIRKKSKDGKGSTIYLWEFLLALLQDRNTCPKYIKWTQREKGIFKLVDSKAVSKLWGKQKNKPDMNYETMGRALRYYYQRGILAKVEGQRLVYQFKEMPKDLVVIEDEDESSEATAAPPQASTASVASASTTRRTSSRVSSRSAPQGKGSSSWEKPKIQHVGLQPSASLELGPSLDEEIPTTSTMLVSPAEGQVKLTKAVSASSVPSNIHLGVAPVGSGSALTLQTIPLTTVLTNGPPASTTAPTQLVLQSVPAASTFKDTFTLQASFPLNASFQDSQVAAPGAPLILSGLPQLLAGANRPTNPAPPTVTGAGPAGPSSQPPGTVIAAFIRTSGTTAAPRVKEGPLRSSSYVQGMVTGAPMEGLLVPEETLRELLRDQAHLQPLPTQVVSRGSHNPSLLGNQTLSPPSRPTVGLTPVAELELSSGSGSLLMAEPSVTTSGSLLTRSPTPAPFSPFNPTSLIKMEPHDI
# Summary of the method: as §1
# ELK4 = biological target: T3, ELK4 (Homo sapiens, UniProt P28324-2 1-405); settings: protein: recombinant; tags: N-terminal GST; dsDNA, one strand shown
# T3 sequence: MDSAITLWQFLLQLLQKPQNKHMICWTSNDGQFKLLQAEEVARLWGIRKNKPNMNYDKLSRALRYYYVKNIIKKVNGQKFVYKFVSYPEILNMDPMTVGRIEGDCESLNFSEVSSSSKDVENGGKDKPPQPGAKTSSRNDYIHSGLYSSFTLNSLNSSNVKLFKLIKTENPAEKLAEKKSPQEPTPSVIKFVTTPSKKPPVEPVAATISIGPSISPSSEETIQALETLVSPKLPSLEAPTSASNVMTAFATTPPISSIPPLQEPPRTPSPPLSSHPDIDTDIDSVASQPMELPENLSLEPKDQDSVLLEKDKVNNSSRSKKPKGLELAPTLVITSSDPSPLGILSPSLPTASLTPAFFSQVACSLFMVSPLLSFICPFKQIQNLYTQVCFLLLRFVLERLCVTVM
# Summary of the method: as §1
# ETV2 = biological target: T4, ETV2 (Homo sapiens, UniProt O00321 1-342); settings: protein: recombinant; tags: N-terminal GST; dsDNA, one strand shown
# T4 sequence: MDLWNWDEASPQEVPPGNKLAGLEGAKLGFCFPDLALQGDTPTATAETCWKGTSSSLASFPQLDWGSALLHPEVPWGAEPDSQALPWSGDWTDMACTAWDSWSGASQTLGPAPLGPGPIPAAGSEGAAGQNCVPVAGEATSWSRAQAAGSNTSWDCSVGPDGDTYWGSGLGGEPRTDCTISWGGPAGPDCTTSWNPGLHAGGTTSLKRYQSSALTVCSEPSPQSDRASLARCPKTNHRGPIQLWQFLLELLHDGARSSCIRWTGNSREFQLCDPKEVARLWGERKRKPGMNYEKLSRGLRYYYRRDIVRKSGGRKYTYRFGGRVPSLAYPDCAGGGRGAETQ
# Summary of the method: as §1
# ELF3 = biological target: T5, ELF3 (Homo sapiens, UniProt P78545 1-371); settings: protein: recombinant; tags: N-terminal GST; dsDNA, one strand shown
# T5 sequence: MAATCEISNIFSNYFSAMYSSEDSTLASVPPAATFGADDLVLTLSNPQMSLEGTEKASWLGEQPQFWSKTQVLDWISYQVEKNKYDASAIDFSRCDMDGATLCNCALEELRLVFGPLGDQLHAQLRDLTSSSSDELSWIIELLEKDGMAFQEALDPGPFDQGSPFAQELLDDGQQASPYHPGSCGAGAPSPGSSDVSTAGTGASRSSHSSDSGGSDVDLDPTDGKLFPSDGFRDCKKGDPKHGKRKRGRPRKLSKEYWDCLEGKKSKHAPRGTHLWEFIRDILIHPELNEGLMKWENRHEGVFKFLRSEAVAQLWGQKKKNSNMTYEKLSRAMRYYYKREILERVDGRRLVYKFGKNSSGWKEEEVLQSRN
# Summary of the method: as §1
# CRX = CRX (Homo sapiens, UniProt O43186 1-299); settings: protein: recombinant; tags: N-terminal GST; dsDNA, one strand shown
# CRX, sequence (O43186 whole entry): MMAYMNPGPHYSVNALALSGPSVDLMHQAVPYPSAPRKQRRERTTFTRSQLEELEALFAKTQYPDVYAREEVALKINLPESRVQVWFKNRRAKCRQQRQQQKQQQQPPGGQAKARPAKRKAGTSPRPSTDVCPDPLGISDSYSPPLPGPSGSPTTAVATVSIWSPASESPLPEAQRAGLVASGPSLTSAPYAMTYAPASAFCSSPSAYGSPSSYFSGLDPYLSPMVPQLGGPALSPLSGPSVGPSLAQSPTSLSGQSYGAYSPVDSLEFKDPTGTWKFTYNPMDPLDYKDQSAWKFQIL
# Summary of the method: as §1
# ETV1 = ETV1 (Homo sapiens, UniProt P50549 1-477); settings: protein: recombinant; tags: N-terminal GST; dsDNA, one strand shown
# ETV1, sequence (P50549 whole entry): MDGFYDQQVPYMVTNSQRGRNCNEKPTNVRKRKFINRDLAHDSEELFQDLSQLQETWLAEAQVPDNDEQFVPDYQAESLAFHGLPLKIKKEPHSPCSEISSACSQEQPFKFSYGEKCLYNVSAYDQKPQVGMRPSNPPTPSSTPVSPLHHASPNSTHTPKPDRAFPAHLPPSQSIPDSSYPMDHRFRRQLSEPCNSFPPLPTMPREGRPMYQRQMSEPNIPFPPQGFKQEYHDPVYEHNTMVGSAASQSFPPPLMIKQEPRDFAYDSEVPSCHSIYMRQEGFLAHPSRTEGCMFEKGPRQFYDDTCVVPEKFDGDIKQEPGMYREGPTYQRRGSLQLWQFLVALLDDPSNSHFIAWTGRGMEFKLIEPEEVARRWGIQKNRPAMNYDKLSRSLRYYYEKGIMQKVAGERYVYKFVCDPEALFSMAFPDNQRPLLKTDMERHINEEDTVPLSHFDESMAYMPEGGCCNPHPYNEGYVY
# Summary of the method: as §1
# ERF = biological target: T6, ERF (Homo sapiens, UniProt P50548 1-548); settings: protein: recombinant; tags: N-terminal GST; dsDNA, one strand shown
# T6 sequence: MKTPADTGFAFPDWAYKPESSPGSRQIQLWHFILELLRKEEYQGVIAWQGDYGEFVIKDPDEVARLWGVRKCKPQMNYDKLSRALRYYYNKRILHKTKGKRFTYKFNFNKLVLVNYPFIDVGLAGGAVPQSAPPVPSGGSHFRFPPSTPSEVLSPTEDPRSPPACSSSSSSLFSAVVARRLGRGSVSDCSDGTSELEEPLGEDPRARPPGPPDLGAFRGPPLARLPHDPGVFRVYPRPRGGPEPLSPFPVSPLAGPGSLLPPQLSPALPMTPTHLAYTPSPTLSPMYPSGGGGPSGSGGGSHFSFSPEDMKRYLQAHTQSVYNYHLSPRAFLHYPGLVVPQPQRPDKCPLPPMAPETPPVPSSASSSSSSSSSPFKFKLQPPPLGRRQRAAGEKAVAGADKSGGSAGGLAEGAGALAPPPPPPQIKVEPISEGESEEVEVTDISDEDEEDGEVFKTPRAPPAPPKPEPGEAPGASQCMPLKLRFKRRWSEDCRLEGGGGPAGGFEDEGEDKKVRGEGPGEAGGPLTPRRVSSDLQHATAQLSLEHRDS
# Summary of the method: as §1
# ETV3L = biological target: T7, ETV3L (Homo sapiens, UniProt Q6ZN32 1-361); settings: protein: recombinant; tags: N-terminal GST; dsDNA, one strand shown
# T7 sequence: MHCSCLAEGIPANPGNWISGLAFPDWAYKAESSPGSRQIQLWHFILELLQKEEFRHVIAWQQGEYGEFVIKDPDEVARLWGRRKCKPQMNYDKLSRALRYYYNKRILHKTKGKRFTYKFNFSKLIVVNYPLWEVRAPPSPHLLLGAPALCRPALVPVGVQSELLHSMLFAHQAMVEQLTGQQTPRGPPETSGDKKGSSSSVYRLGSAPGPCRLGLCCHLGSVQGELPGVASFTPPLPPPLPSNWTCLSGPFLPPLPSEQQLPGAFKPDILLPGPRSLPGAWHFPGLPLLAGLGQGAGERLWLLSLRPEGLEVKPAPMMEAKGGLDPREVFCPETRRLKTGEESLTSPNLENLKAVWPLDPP
# Summary of the method: as §1
# ETS2 = biological target: T8, ETS2 (Homo sapiens, UniProt P15036 1-469); settings: protein: recombinant; tags: N-terminal GST; dsDNA, one strand shown
# T8 sequence: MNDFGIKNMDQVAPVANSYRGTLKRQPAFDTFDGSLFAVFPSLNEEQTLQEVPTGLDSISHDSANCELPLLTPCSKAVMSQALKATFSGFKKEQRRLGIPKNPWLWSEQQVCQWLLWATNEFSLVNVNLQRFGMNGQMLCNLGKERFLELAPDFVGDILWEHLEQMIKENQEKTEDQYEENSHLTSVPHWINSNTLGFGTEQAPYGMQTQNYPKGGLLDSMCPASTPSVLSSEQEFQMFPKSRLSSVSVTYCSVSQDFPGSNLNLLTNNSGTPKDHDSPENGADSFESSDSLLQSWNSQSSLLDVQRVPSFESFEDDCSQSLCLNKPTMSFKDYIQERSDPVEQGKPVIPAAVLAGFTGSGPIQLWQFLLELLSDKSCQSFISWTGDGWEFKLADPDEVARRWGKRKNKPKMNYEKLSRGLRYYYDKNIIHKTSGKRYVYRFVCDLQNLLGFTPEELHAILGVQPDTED
# Summary of the method: as §1
# SPDEF = biological target: T9, SPDEF (Homo sapiens, UniProt O95238 1-335); settings: protein: recombinant; tags: N-terminal GST; dsDNA, one strand shown
# T9 sequence: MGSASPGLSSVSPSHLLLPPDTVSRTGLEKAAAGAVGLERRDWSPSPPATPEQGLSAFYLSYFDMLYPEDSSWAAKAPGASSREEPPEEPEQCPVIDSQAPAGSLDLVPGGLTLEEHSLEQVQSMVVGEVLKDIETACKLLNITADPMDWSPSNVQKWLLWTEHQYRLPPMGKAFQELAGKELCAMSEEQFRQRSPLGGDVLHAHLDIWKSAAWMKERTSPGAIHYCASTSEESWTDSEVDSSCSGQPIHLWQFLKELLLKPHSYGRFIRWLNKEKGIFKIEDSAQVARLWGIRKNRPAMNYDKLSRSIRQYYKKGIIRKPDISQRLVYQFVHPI
# Summary of the method: as §1
# ETV7 = biological target: T10, ETV7 (Homo sapiens, UniProt Q9Y603 1-341); settings: protein: recombinant; tags: N-terminal GST; dsDNA, one strand shown
# T10 sequence: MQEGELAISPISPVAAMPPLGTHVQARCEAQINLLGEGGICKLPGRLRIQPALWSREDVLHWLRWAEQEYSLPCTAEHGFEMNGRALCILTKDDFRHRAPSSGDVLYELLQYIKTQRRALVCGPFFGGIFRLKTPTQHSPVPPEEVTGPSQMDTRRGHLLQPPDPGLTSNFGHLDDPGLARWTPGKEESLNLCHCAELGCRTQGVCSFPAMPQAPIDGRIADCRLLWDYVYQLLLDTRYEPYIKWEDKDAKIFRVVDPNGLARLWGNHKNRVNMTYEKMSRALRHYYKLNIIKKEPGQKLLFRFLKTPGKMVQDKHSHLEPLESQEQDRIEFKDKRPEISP
# Summary of the method: as §1
# ELF5 = biological target: T11, ELF5 (Homo sapiens, UniProt Q9UKW6-2 1-255); settings: protein: recombinant; tags: N-terminal GST; dsDNA, one strand shown
# T11 sequence: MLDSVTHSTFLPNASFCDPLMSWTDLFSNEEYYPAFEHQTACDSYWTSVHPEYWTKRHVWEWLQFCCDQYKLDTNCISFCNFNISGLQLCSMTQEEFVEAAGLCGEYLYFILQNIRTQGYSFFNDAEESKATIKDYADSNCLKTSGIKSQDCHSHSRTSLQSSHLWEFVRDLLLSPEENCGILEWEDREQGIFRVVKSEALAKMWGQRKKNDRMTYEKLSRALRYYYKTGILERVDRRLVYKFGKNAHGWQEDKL
# Summary of the method: as §1
# ETV3 = biological target: T12, ETV3 (Homo sapiens, UniProt P41162-2 1-143); settings: protein: recombinant; tags: N-terminal GST; dsDNA, one strand shown
# T12 sequence: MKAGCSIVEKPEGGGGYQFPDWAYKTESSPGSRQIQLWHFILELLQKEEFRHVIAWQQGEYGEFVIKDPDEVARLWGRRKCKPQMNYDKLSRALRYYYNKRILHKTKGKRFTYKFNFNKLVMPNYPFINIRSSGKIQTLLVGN
# Summary of the method: as §1
# ETV6 = ETV6 (Homo sapiens, UniProt P41212 1-452); settings: protein: recombinant; tags: N-terminal GST; dsDNA, one strand shown
# ETV6, sequence (P41212 whole entry): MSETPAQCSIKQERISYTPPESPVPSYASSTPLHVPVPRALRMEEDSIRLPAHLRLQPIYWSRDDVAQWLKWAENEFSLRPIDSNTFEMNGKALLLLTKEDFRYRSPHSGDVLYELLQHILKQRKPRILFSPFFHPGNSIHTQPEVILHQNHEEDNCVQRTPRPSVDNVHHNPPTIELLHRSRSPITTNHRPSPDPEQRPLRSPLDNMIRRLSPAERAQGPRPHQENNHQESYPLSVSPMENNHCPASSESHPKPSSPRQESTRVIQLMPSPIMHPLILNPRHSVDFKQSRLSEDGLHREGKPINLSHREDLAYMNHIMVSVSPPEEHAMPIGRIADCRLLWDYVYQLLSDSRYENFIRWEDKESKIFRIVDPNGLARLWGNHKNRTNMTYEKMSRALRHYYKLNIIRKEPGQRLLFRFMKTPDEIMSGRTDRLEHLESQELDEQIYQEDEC
# Summary of the method: as §1
sequence,measurement,setting,value
CCATTT,binding signal,FEV,"1.5 fold enrichment (6-mer frequency, TF over GST control)"
same,binding signal,ETV5,"1.47 fold enrichment (6-mer frequency, TF over GST control)"
same,binding signal,HSF1,"1.01 fold enrichment (6-mer frequency, TF over GST control)"
same,binding signal,SPIC,"1.42 fold enrichment (6-mer frequency, TF over GST control)"
same,binding signal,ELF4,"1.32 fold enrichment (6-mer frequency, TF over GST control)"
same,binding signal,ELK4,"1.41 fold enrichment (6-mer frequency, TF over GST control)"
same,binding signal,ETV2,"1.38 fold enrichment (6-mer frequency, TF over GST control)"
same,binding signal,ELF3,"1.28 fold enrichment (6-mer frequency, TF over GST control)"
same,binding signal,CRX,"1.01 fold enrichment (6-mer frequency, TF over GST control)"
same,binding signal,ETV1,"1.36 fold enrichment (6-mer frequency, TF over GST control)"
same,binding signal,ERF,"1.32 fold enrichment (6-mer frequency, TF over GST control)"
same,binding signal,ETV3L,"1.25 fold enrichment (6-mer frequency, TF over GST control)"
same,binding signal,ETS2,"1.41 fold enrichment (6-mer frequency, TF over GST control)"
same,binding signal,SPDEF,"1.21 fold enrichment (6-mer frequency, TF over GST control)"
same,binding signal,ETV7,"1.24 fold enrichment (6-mer frequency, TF over GST control)"
same,binding signal,ELF5,"1.31 fold enrichment (6-mer frequency, TF over GST control)"
same,binding signal,ETV3,"1.34 fold enrichment (6-mer frequency, TF over GST control)"
same,binding signal,ETV6,"1.34 fold enrichment (6-mer frequency, TF over GST control)"
